Test results: PubChem BioAssay (NCI)
Several values for one entry are separate records, joined by “and”; a condition that tells them apart may be missing. Equal values may be shown once. Compounds without any hit were thinned out: in the full panel of roughly 83,000, 20% have a hit.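 A percent growth of 40 corresponds to 60% growth inhibition; 0 means no net growth; -100 means all cells died. Active threshold: below 10.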 Values without a mark were called inactive. Activity calls are given as the source filed them.

The compounds below were run on MDA-MB-468 breast (assay: NCI-60 one-dose screen, 48 h (100 = growth as untreated, 0 = no growth, -100 = all killed)). Details: 10 µM unless noted.
Procedure: Growth inhibition of the MDA-MB-468 human Breast tumor cell line is measured as a screen for anti-cancer activity. Cells are grown in 96 well plates and exposed to the test compound for 48 hours. Compounds are tested at a single concentration, which is 10^-5 M for most compounds. The reported endpoint is percent growth (GI% or GIPRCNT), where numbers from 0 - 100% represent growth inhibition, and numbers from -100% - 0 represent cell death. For example, a value of 40 represents 60% growth inhibition. A value of 0 means no net growth occurred over the course of the experiment. A value of -40 indicates 40% of cells at the beginning of the experiment died by the end of the experiment. A value of -100 means all cells are dead at the end of the experiment.
NCI-60 Human Tumor Cell Lines Screen was performed using the standard one-dose NCI protocol, which is described in more detail at https://dtp.cancer.gov/discovery_development/nci-60/default.htm.
Compounds with GIPRCNT values below 10 were considered active. Activity score was based on GIPRCNT using the following formula: […]
Score is 0 for GIPRCNT values of 100 or above, 50 for GIPRCNT values of 0, and 100 for GIPRCNT values of -100.

Question: With C[C@]12CC[C@H]3[C@@H](CCC4=CC(=O)CC[C@@H]43)[C@@H]1CC[C@@H]2OC(=O)N(CCCl)N=O as the compound, how does the growth read?
Answer: -22.1% (active)

Question: C/C(=C\c1ccn(-c2ccc(N)c(C(F)(F)F)c2)n1)[C@@H]1C[C@@H]2O[C@]2(C)CCC[C@H](C)[C@H](O)[C@@H](C)C(=O)C(C)(C)[C@@H](O)CC(=O)O1 was tested. Which growth did it give?
Answer: 4.12% (active)

Question: CCC[Se]C(=O)c1ccc(C(=O)[Se]CCC)s1 was tested. Which growth did it give?
Answer: -80.6% (active)

Question: How did the growth turn out when [N-]=[N+]=NC(C(=O)O)c1ccccc1 (stereo not given) was run?
Answer: 126%

Question: For C[CH2][Pb]([CH2]C)([CH2]C)[O]C(=O)COC, which growth is on record?
Answer: -49.3% (active)

Question: For O=C(CC1(O)C(=O)N(Cc2ccccc2)c2ccc(F)cc21)c1ccc(C(=O)NCC2CCC3(CC2)OOC2(CCCCC2)OO3)cc1 (stereo not given), which growth is on record?
Answer: -41.8% (active)

Question: With Fc1ccc2c(c1)c(-c1nc(-c3c[nH]c4ncccc34)cs1)cn2CCCCN1CCCCC1 as the compound, how does the growth read?
Answer: -56.6% (active)

Question: For COC[CH2][Hg][C]#[C][Hg][CH2]COC, which growth is on record?
Answer: 110%

Question: For CC(=O)OC1CCC2(C)C(CCC3C2CC(=O)C2(C)C3CC(Sc3ccc(N(CCCl)CCCl)cc3)C2C(C)=O)C1 (stereo not given), which growth is on record?
Answer: 86.6%

Question: Which growth does the source give for COc1ccc(NP2(=O)OCC(C)(N)CO2)cc1 (stereo not given) here?
Answer: 105%

Question: With Oc1c(Cl)cc(Cl)c2ccccc12.[Cu+2] as the compound, how does the growth read?
Answer: 101%

Question: For O=C(CC1(O)C(=O)N(Cc2ccccc2)c2ccc(Cl)cc21)c1ccc(C(=O)NCC2CCC3(CC2)OOC2(CCCCC2)OO3)cc1 (stereo not given), which growth is on record?
Answer: 6.64% (active)

Question: For C=C1C(=O)O[C@H]2[C@H]1CC/C(COC(=O)C(=O)c1cn(Cc3ccccc3)c3ccccc13)=C\CC[C@@]1(C)O[C@@H]21, which growth is on record?
Answer: -60.5% (active)

Question: COc1cc2cc(C(=O)N3C[C@@H](CCl)c4c3cc(OC(=O)N3CCN(C)[C@@H]5CSSC[C@@H]53)c3ccccc43)[nH]c2c(OC)c1OC was tested. Which growth did it give?
Answer: -80% (active)

Question: Which growth does the source give for CC1=C(SCCC(=O)OCC(=O)NCCC[Te]c2ccccc2)C(=O)c2ccccc2C1=O here?
Answer: 9.39% (active)

Question: How did the growth turn out when c1ccc2nc(OCCN3CC3)ccc2c1 was run?
Answer: 69.3%

Question: For COC(=O)CCP(CCC(=O)OC)c1ccccc1, which growth is on record?
Answer: 105%

Question: For CC(=O)Oc1ccccc1C(=O)NC([Se])=NC1CCCCC1, which growth is on record?
Answer: -4.29% (active)

Question: Which growth does the source give for C/C(=C\c1ccn(-c2ccccc2N)n1)[C@@H]1C[C@@H]2O[C@]2(C)CCC[C@H](C)[C@H](O)[C@@H](C)C(=O)C(C)(C)[C@@H](O)CC(=O)O1 here?
Answer: 0% (active)

Question: For Clc1cccc(Cl)c1Cl, which growth is on record?
Answer: 107%

Question: How did the growth turn out when COc1ccc(C/C(C)=C(\c2ccc(OCCN3CCOCC3)cc2)c2ccc(OC(=O)Cc3ccccc3)cc2)cc1 was run?
Answer: -33.4% (active)

Question: For CC12CCC3C(CCC4Cc5[nH]c6ccccc6c5CC43C)C1CCC2O (stereo not given), which growth is on record?
Answer: 29.3%

Question: Which growth does the source give for C[C@]12CCc3sc(Nc4ccc(F)cc4)nc3C1=CC[C@@H]1[C@@H]2CC[C@]2(C)C(=O)CC[C@@H]12 here?
Answer: 40.8%

Question: For COc1cc(C2(C#N)CCN(C)CC2)cc(OC)c1OC, which growth is on record?
Answer: 108%

Question: CC(=O)O[C@H]1C(=O)[C@@]2(C)[C@H]([C@H](OC(=O)c3ccccc3)[C@]3(O)C[C@H](OC(=O)[C@H](OC(=O)OC[C@@H]4COC(C)(C)O4)[C@@H](NC(=O)c4ccccc4)c4ccccc4)C(C)=C1C3(C)C)[C@]1(OC(C)=O)CO[C@@H]1C[C@@H]2O was tested. Which growth did it give?
Answer: -7.94% (active)

Question: With CCOC(=O)C(NC(=O)C(Cc1ccc(N(CCCl)CCCl)cc1)NC(C)=O)C(C)C (stereo not given) as the compound, how does the growth read?
Answer: 92.3%

Question: Which growth does the source give for COCCOCCOCCOc1ccc(-n2cc(-c3ccc(O[C@H]4O[C@@H]5OC6(C)CC[C@H]7[C@H](C)CC[C@@H]([C@H]4C)[C@@]57OO6)cc3)nn2)cc1 here?
Answer: 13.3%

Question: How did the growth turn out when COc1cc2c(O[C@@H]3OC[C@H](OC(C)=O)[C@H](OC(C)=O)[C@H]3O)c3c(c(-c4ccc5c(c4)OCO5)c2cc1OC)C(=O)OC3 was run?
Answer: 55.4%

Question: How did the growth turn out when CCCCCCCCCCOc1ccc(C(=O)Oc2ccc(CSP3(=O)OCC4OC(n5ccc(=O)[nH]c5=O)C(F)C4OP(=O)(O)OCC4OC(n5cnc6c(N)ncnc65)C(F)C4O3)cc2)cc1 (stereo not given) was run?
Answer: 115%

Question: How did the growth turn out when NS(=O)(=O)c1nc[nH]c1[N+](=O)[O-] was run?
Answer: 103%

Question: For O=c1[nH]c2ccccc2n1C1CCN(CCCC(c2ccc(F)cc2)c2ccc(F)cc2)CC1, which growth is on record?
Answer: 33%

Question: Cc1ccccc1-n1c(/C=C\c2ccccn2)nc2ccccc2c1=O was tested. Which growth did it give?
Answer: 3.39% (active)

Question: How did the growth turn out when CCc1ccccc1[C@@H]1C[C@]2(C)CCO[C@@H]2OO1 was run?
Answer: 102%

Question: Which growth does the source give for C[S+]1C=Cc2ccccc2C1c1ccc(Cl)cc1 (stereo not given) here?
Answer: -40.7% (active)

Question: With C/C(=C\c1cc(C(F)(F)F)nn1CCNC(=O)OC(C)(C)C)[C@@H]1C[C@@H]2O[C@]2(C)CCC[C@H](C)[C@H](O)[C@@H](C)C(=O)C(C)(C)[C@@H](O)CC(=O)O1 as the compound, how does the growth read?
Answer: 58.6%

Question: Which growth does the source give for COC(=O)[C@H](Cc1ccccc1)NC(=O)c1csc([C@@H](C[C@H](C(C)C)N(C)C(=O)[C@@H](NC(=O)[C@H]2CCCN2C)C2CC2)OC(C)=O)n1 here?
Answer: -5.59% (active)

Question: CC(CO)NC1CCCCC1 (stereo not given) was tested. Which growth did it give?
Answer: 107%

Question: Which growth does the source give for CC1=C(CCC=NNC(N)=O)C2=C(C)C3(CC3)[C@@](C)(O)C(=O)C2=C1 here?
Answer: -81.5% (active) and -65.8% (active)

Question: Which growth does the source give for ClCCN(CCCl)c1ccc(/C=N/Nc2ncnc3nc[nH]c23)cc1 here?
Answer: 49.8%

Question: CN[C@@]1(c2ccccc2Cl)CCCC[C@@H]1NCC1CCCO1 (stereo not given in full) was tested. Which growth did it give?
Answer: 96.3%
